# Reference: the supplement of paper PMC9135407
# “And” between values parts separate entries of the source, which are not always exact repeats. Equal entries are not always repeated. Structures can show the parent of a compound that is named as a salt. About 620 (11%) of roughly 5,800 compounds showed activity. Shown is part of a subset that was picked to be rich in actives. Values without a mark were called inactive.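 The calls were made as follows: active = score above a cut-off or among the top three wells of a plate; in these data no inactive exceeds 0.85.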
# Tested on: primary human hepatic stellate cells (donor 1)
# Assay: scaled lipid accumulation score (0 = DMSO-like, 1 = nortriptyline-like); higher = stronger HSC inactivation (lipid re-accumulation), active = hit call of the paper
# Conditions: 48 h
# [1] = library stock concentration: 10 mM
# [2] = library stock concentration: 3.33 mM
# [3] = library stock concentration: 1 mM
# [4] = library stock concentration: 5.2 mM
smiles,measurement,setting,value
CN(C)CCCN1c2ccccc2CCc2ccc(Cl)cc21.Cl [Clomipramine hydrochloride] [listing 1 of 3 here],scaled lipid accumulation score,[1],1.01 (active)
CN(C)CCCN1c2ccccc2CCc2ccccc21 [Imipramine HCl],scaled lipid accumulation score,library stock concentration: 7.1 mM,0.618
CN(C)CCCN1c2ccccc2CCc2ccc(Cl)cc21,scaled lipid accumulation score,[1],0.755
CN(C)CCCN1c2ccccc2CCc2ccccc21,scaled lipid accumulation score,[1],0.493
CN(CCCN1c2ccccc2CCc2ccccc21)CC(=O)c1ccc(Cl)cc1 [Lofepramine],scaled lipid accumulation score,[1],0.323
CN(CCCN1c2ccccc2CCc2ccccc21)CC(=O)c1ccc(Cl)cc1,scaled lipid accumulation score,[1],0.191
CN(C)CCN1C(=O)c2ccccc2N(C)c2ccccc21 [Dibenzepine HCl],scaled lipid accumulation score,library stock concentration: 6.8 mM,≤ 0
CN(C)CCCN1c2ccccc2CCc2ccc(Cl)cc21.Cl [Clomipramine hydrochloride] [listing 2 of 3 here],scaled lipid accumulation score,,0.968 (active)
CN(C)CCCN1c2ccccc2CCc2ccc(Cl)cc21.Cl [Clomipramine hydrochloride] [listing 3 of 3 here],scaled lipid accumulation score,[1],1.31 (active)
CN(C)CCCN1c2ccccc2CCc2ccccc21 [Imipramine hydrochloride],scaled lipid accumulation score,,0.652
same,scaled lipid accumulation score,library stock concentration: 6.3 mM,0.714
same,scaled lipid accumulation score,[1],0.59
CN(C)CCCN1c2ccccc2CCc2ccc(Cl)cc21 [Clomipramine HCl],scaled lipid accumulation score,[2],0.402
C[C@@H]1CC[C@@]2(OC1)O[C@H]1C[C@H]3[C@@H]4CC=C5C[C@@H](O)CC[C@]5(C)[C@H]4CC[C@]3(C)[C@H]1[C@@H]2C [Diosgenin],scaled lipid accumulation score,[1],≤ -0.027
CCCCCCCCCCCCCCCC(=O)OC[C@@H](O)COP(=O)(O)O [1-Palmitoyl Lysophosphatidic Acid (sodium salt)],scaled lipid accumulation score,[3],0.001
CCCCCCCCCCCCCCCCOC[C@H](CO)SC(C)=O [2-thio-Acetyl MAGE],scaled lipid accumulation score,[3],≤ 0
"CCCCCC/C=C/C=C\CCCCCCCC(=O)O [9(Z),11(E)-Conjugated Linoleic Acid]",scaled lipid accumulation score,[3],0.029
CCCCCNC(=N)N/N=C/c1c[nH]c2ccc(OC)cc12 [Tegaserod maleate],scaled lipid accumulation score,[1],≤ -0.027
CCCCCNC(=N)N/N=C/c1c[nH]c2ccc(OC)cc12,scaled lipid accumulation score,[1],0.13
CCCCCNC(=N)N/N=C/c1c[nH]c2ccc(OC)cc12 [Tegaserod],scaled lipid accumulation score,[1],≤ -0.027
Cc1cc(-c2ccc(/N=N/c3ccc4c(S(=O)(=O)O)cc(S(=O)(=O)O)c(N)c4c3O)c(C)c2)ccc1/N=N/c1ccc2c(S(=O)(=O)O)cc(S(=O)(=O)O)c(N)c2c1O,scaled lipid accumulation score,[1],0.033
CCCCC[C@H](O)/C=C/[C@@H]1[C@H](C/C=C\CCCC(=O)O)[C@H](O)C[C@H]1O [8-iso Prostaglandin F2.beta.],scaled lipid accumulation score,[3],0.004
CN(C)CCCN1c2ccccc2CCc2ccc(Cl)cc21.Cl [Clomipramine HCl],scaled lipid accumulation score,[1],0.83 (active)
CC[N+]1(C)C2CCC1CC(OC(=O)C1CCC(C(=O)OC3CC4CCC(C3)[N+]4(C)CC)(c3ccccc3)c3ccccc31)C2 (stereo not drawn) [beta- Belladonnine dichloroethylate],scaled lipid accumulation score,,≤ 0
Cc1c(C(N)=O)cc([N+](=O)[O-])cc1[N+](=O)[O-] [Dinitolmide],scaled lipid accumulation score,[2],≤ 0
same,scaled lipid accumulation score,[1],≤ -0.001 and ≤ -0.027
NC1CONC1=O (racemic) [DL-Cycloserine],scaled lipid accumulation score,[1],≤ 0
COc1cc2nc(N3CCN(C(=O)c4ccco4)CC3)nc(N)c2cc1OC [Prazosin hydrochloride],scaled lipid accumulation score,,0.676
same,scaled lipid accumulation score,library stock concentration: 4.8 mM,0.682
same,scaled lipid accumulation score,[1],0.361 and 0.672
COc1cc2nc(N3CCN(C(=O)C4COc5ccccc5O4)CC3)nc(N)c2cc1OC (centres undefined) [Doxazosin mesylate],scaled lipid accumulation score,,≤ 0
same,scaled lipid accumulation score,library stock concentration: 4.4 mM,0.151
same,scaled lipid accumulation score,[1],0.85
COc1cc2nc(N(C)CCCNC(=O)C3CCCO3)nc(N)c2cc1OC (centres undefined) [Alfuzosin HCl],scaled lipid accumulation score,[2],≤ 0
same,scaled lipid accumulation score,[1],≤ 0
COc1cc2nc(N3CCN(C(=O)C4COc5ccccc5O4)CC3)nc(N)c2cc1OC (centres undefined) [Doxazosin],scaled lipid accumulation score,[1],0.539
COc1cc2nc(N3CCN(C(=O)C4COc5ccccc5O4)CC3)nc(N)c2cc1OC (centres undefined) [Doxazosin Mesylate],scaled lipid accumulation score,[2],≤ 0
same,scaled lipid accumulation score,[1],0.473
COc1cc2nc(N3CCN(C(=O)c4ccco4)CC3)nc(N)c2cc1OC [Prazosin],scaled lipid accumulation score,[1],1 (active)
COc1cc2nc(N3CCN(C(=O)c4ccco4)CC3)nc(N)c2cc1OC.Cl [Prazosin hydrochloride],scaled lipid accumulation score,[1],1.35 (active)
COc1cc2nc(N(C)CCCNC(=O)C3CCCO3)nc(N)c2cc1OC (centres undefined),scaled lipid accumulation score,[1],≤ 0
COc1cc2nc(N3CCN(C(=O)C4CCCO4)CC3)nc(N)c2cc1OC (centres undefined) [Terazosin HCl],scaled lipid accumulation score,[2],≤ 0
same,scaled lipid accumulation score,[4],0.009
same,scaled lipid accumulation score,[1],≤ 0
COc1cc2nc(N3CCN(C(=O)C4CCCO4)CC3)nc(N)c2cc1OC (centres undefined) [Terazosin],scaled lipid accumulation score,library stock concentration: 9.6 mM,≤ 0
same,scaled lipid accumulation score,[1],0.162
COc1cc2nc(N(C)CCCNC(=O)C3CCCO3)nc(N)c2cc1OC (centres undefined) [Alfluzocin],scaled lipid accumulation score,[1],0.025
COc1cc2nc(N3CCN(C(=O)c4ccco4)CC3)nc(N)c2cc1OC [Prazosin HCl],scaled lipid accumulation score,[4],0.728
COc1cc2nc(N3CCN(C(=O)c4ccco4)CC3)nc(N)c2cc1OC [Prazocin],scaled lipid accumulation score,library stock concentration: 13 mM,1.03 (active)
COc1cc2nc(N(C)CCCNC(=O)C3CCCO3)nc(N)c2cc1OC (centres undefined) [Alfluzosin],scaled lipid accumulation score,library stock concentration: 5.1 mM,≤ 0
COc1cc2nc(N3CCN(C(=O)C4CCCO4)CC3)nc(N)c2cc1OC (centres undefined) [Terazosin hydrochloride],scaled lipid accumulation score,,≤ 0
same,scaled lipid accumulation score,[1],≤ -0.006
COc1cc2nc(N(C)CCCNC(=O)C3CCCO3)nc(N)c2cc1OC (centres undefined) [Alfuzosin hydrochloride],scaled lipid accumulation score,,≤ 0
same,scaled lipid accumulation score,[1],0.274
